In PubChem BioAssay (NCI):
The panel holds about 79,000 compounds, 15% with a hit somewhere; the sample as a whole holds those more often. The source made the active and inactive calls. No stated cut-off is given here; in the data, active means growth inhibition above about 70%; inactive means the rest.

Key:
[1] = NCI Yeast Anticancer Drug Screen. Data for the rad52 strain (AID 147);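 further: 0% = growth of vehicle-treated control cultures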; conditions: S. cerevisiae rad52 mutant growth inhibition, active compounds read high
Procedure, shortened: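 Vehicle-treated cultures served as the reference for growth inhibition of compound-exposed yeast bearing a DNA repair mutation.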

[2] = NCI Yeast Anticancer Drug Screen. Data for the wt1 strain (AID 149);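 further: 0% = growth of vehicle-treated wt1 cultures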; conditions: S. cerevisiae wt1 strain (SPY 50644) growth inhibition, active compounds read high
Procedure, shortened: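 Yeast wt1 strain exposed to compounds; growth inhibition measured relative to vehicle-treated controls.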

[3] = NCI Yeast Anticancer Drug Screen. Data for the rad50EPP+ strain (AID 151);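 further: 0% = growth of vehicle-treated control cultures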; conditions: S. cerevisiae rad50 mutant strain, active compounds read high
Procedure, shortened: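 In this screen, rad50EPP+ yeast were exposed to compounds. Growth inhibition was scored against vehicle-treated controls.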

[4] = NCI Yeast Anticancer Drug Screen. Data for the mgt1 strain (AID 153); conditions: S. cerevisiae mgt1 mutant growth inhibition, active compounds read high
Procedure, shortened: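 mgt1 strain exposed; growth vs vehicle control recorded as inhibition.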

[5] = NCI Yeast Anticancer Drug Screen. Data for the rad50 strain (AID 155);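 further: 0% = growth of vehicle-only cultures of the same strain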; conditions: S. cerevisiae rad50 strain growth inhibition, active compounds read high
Procedure, shortened: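 Yeast carrying a defined DNA repair defect were exposed to test compounds, and growth was compared with vehicle-treated controls to give percent inhibition.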

[6] = NCI Yeast Anticancer Drug Screen. Data for the mec2-1 strain (AID 157); conditions: S. cerevisiae mec2-1 strain, active compounds read high
Procedure, shortened: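 Vehicle-treated cultures served as reference for growth inhibition of compound-exposed mec2-1 yeast.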

[7] = NCI Yeast Anticancer Drug Screen. Data for the rad14 strain (AID 159);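 further: 0% = growth of vehicle-treated control cultures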; conditions: S. cerevisiae rad14 strain growth inhibition, active compounds read high
Procedure, shortened: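 Yeast cells carrying a defined DNA-repair defect were exposed to compounds, and growth inhibition was calculated relative to vehicle-treated control cultures.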

[8] = NCI Yeast Anticancer Drug Screen. Data for the sgs1 mgt1 strain (AID 161);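 further: 0% = growth of cultures given vehicle only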; conditions: S. cerevisiae sgs1 mgt1 strain, active compounds read high
Procedure, shortened: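 Read-out: growth inhibition vs vehicle controls. Cells: mutant yeast strain deficient in DNA damage repair.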

[9] = NCI Yeast Anticancer Drug Screen. Data for the CLN2oe strain (AID 163);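 further: 0% = growth of vehicle-only control cultures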; conditions: S. cerevisiae CLN2oe strain, active compounds read high
Procedure, shortened: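 Inhibition relative to vehicle-treated yeast is reported. Cells: strain with genetic alteration in cell-cycle control, grown with compound.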

[10] = NCI Yeast Anticancer Drug Screen. Data for the cln2 rad14 strain (AID 165);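 further: 0% = growth equal to vehicle treated cultures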; conditions: S. cerevisiae cln2 rad14 strain, active compounds read high
Procedure, shortened: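 Each compound was tested on cln2 rad14 yeast. Inhibition of growth was calculated against vehicle-exposed controls.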

[11] = NCI Yeast Anticancer Drug Screen. Data for the bub3 strain (AID 167); conditions: S. cerevisiae bub3 mutant strain, active compounds read high
Procedure, shortened: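 Compounds were applied to a genetically altered yeast strain carrying a cell-cycle control defect. Growth inhibition was scored against vehicle-treated controls.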

[12] = NCI Yeast Anticancer Drug Screen. Data for the wt2 strain (AID 169);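 further: 0% = growth of vehicle-treated yeast cultures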; conditions: S. cerevisiae wt2 strain growth inhibition, active compounds read high
Procedure, shortened: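 Inhibition of yeast growth was determined after compound treatment, normalised to controls receiving only vehicle.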

[13] = NCI Yeast Anticancer Drug Screen. Data for the mlh1 strain (AID 171);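 further: 0% = growth of vehicle-treated control cultures of the same strain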; conditions: S. cerevisiae mlh1 strain growth inhibition, active compounds read high
Procedure, shortened: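 Vehicle-normalised growth inhibition of a repair- or checkpoint-altered yeast strain following compound treatment.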

[14] = NCI Yeast Anticancer Drug Screen. Data for the sgs1 strain (AID 173);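 further: 0% = growth of vehicle-only control cultures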; conditions: S. cerevisiae sgs1 mutant, active compounds read high
Procedure, shortened: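 Screen format: yeast with repair or checkpoint alterations, compound exposure, growth read relative to vehicle.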

[15] = NCI Yeast Anticancer Drug Screen. Data for the mlh1 rad18 strain (AID 175); conditions: S. cerevisiae mlh1 rad18 strain growth inhibition, active compounds read high
Procedure, shortened: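 Vehicle-treated cultures served as the reference for growth inhibition in a yeast strain carrying DNA damage repair alterations exposed to each compound.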

[16] = NCI Yeast Anticancer Drug Screen. Data for the rad18 strain (AID 177); conditions: S. cerevisiae rad18 mutant growth inhibition, active compounds read high
Procedure, shortened: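 Test articles were incubated with altered yeast defective in DNA damage repair. Results are given as inhibition of growth versus vehicle.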

[17] = at 5.0 µM (retest, dose inferred, filed as 0.5)
[18] = at 50.0 µM (retest, dose inferred, filed as 5.0)

Measured: growth inhibition

Nc1nc(-c2cccnc2)cc(-c2cc(-c3cccnc3)nc(N)n2)n1
active: [10]; [18] 86%
inactive: [1]; at 1.2 µM 0% | [1]; at 3.7 µM 0% | [1]; at 11.0 µM -3% | [1]; at 33.0 µM -2% | [1]; at 100.0 µM -8% | [2]; at 1.2 µM 0% | [2]; at 3.7 µM -1% | [2]; at 11.0 µM -1% | [2]; at 33.0 µM -2% | [2]; at 100.0 µM -2% | [3]; at 1.2 µM -2% | [3]; at 3.7 µM -3% | [3]; at 11.0 µM -3% | [3]; at 33.0 µM 0% | [3]; at 100.0 µM -2% | [4]; at 1.2 µM 2% | [4]; at 3.7 µM 2% | [4]; at 11.0 µM 2% | [4]; at 33.0 µM -1% | [4]; at 100.0 µM 3% | [5]; at 1.2 µM 0% | [5]; at 3.7 µM 5% | [5]; [17] 1% | [5]; at 11.0 µM 2% | [5]; at 33.0 µM 4% | [5]; [18] 5% | [5]; at 50.0 µM 3.7% | [5]; at 100.0 µM 8% | [6]; at 1.2 µM 0% | [6]; at 3.7 µM 2% | [6]; [17] 24% | [6]; at 11.0 µM -1% | [6]; at 33.0 µM 0% | [6]; [18] 33% | [6]; at 50.0 µM 1.1% | [6]; at 100.0 µM -6% | [7]; at 1.2 µM -1% | [7]; at 3.7 µM 2% | [7]; at 11.0 µM -1% | [7]; at 33.0 µM 0% | [7]; at 100.0 µM -1% | [8]; [17] 19% | [8]; [18] 15% | [8]; at 50.0 µM 0.15% | [9]; at 1.2 µM -2% | [9]; at 3.7 µM 2% | [9]; at 11.0 µM 2% | [9]; at 33.0 µM 1% | [9]; at 100.0 µM 1% | [10]; [17] 46% | [10]; at 50.0 µM 9.95% | [11]; at 1.2 µM 0% | [11]; at 3.7 µM -6% | [11]; [17] -17% | [11]; at 11.0 µM 0% | [11]; at 33.0 µM -2% | [11]; [18] -5% | [11]; at 50.0 µM 6.3% | [11]; at 100.0 µM -10% | [12]; at 1.2 µM -1% | [12]; at 3.7 µM 0% | [12]; at 11.0 µM 1% | [12]; at 33.0 µM -1% | [12]; at 100.0 µM 0% | [13]; at 1.2 µM -1% | [13]; at 3.7 µM -1% | [13]; at 11.0 µM -13% | [13]; at 33.0 µM -14% | [13]; at 100.0 µM 13% | [14]; at 1.2 µM -2% | [14]; at 3.7 µM -4% | [14]; at 11.0 µM -4% | [14]; at 33.0 µM -6% | [14]; at 100.0 µM -7% | [15]; [17] -15% | [15]; [18] 10% | [15]; at 50.0 µM 28.6% | [16]; at 1.2 µM -2% | [16]; at 3.7 µM -4% | [16]; at 11.0 µM -9% | [16]; at 33.0 µM -18% | [16]; at 100.0 µM -28%

CCOC(=O)c1cnc2cc(C(F)(F)F)ccc2c1N=[N+]=[N-]
active: [1]; at 100.0 µM 85% | [2]; at 100.0 µM 87% | [3]; at 100.0 µM 82% | [4]; at 100.0 µM 92% | [5]; at 100.0 µM 83% | [6]; at 100.0 µM 90% | [7]; at 100.0 µM 93% | [9]; at 100.0 µM 87% | [11]; at 100.0 µM 74% | [12]; at 100.0 µM 93% | [13]; at 100.0 µM 87% | [14]; at 33.0 µM 75% | [14]; at 100.0 µM 94% | [16]; at 100.0 µM 88%
inactive: [1]; at 1.2 µM 12% | [1]; at 3.7 µM 13% | [1]; at 11.0 µM 23% | [1]; at 33.0 µM 48% | [2]; at 1.2 µM 3% | [2]; at 3.7 µM 4% | [2]; at 11.0 µM 8% | [2]; at 33.0 µM 37% | [3]; at 1.2 µM 6% | [3]; at 3.7 µM 13% | [3]; at 11.0 µM 26% | [3]; at 33.0 µM 54% | [4]; at 1.2 µM 4% | [4]; at 3.7 µM 6% | [4]; at 11.0 µM 22% | [4]; at 33.0 µM 66% | [5]; at 1.2 µM 8% | [5]; at 3.7 µM 25% | [5]; [17] 7% | [5]; at 11.0 µM 23% | [5]; at 33.0 µM 50% | [5]; [18] 20% | [5]; at 50.0 µM 44.4% | [6]; at 1.2 µM 14% | [6]; at 3.7 µM 12% | [6]; [17] -3% | [6]; at 11.0 µM 22% | [6]; at 33.0 µM 56% | [6]; [18] 4% | [6]; at 50.0 µM 20.2% | [7]; at 1.2 µM 7% | [7]; at 3.7 µM 3% | [7]; at 11.0 µM 12% | [7]; at 33.0 µM 49% | [8]; [17] -1% | [8]; [18] -3% | [8]; at 50.0 µM 43.4% | [9]; at 1.2 µM 11% | [9]; at 3.7 µM 12% | [9]; at 11.0 µM 18% | [9]; at 33.0 µM 64% | [10]; [17] -4% | [10]; [18] 1% | [10]; at 50.0 µM 25.1% | [11]; at 1.2 µM 11% | [11]; at 3.7 µM 7% | [11]; [17] -17% | [11]; at 11.0 µM 14% | [11]; at 33.0 µM 46% | [11]; [18] 48% | [11]; at 50.0 µM -3.4% | [12]; at 1.2 µM 2% | [12]; at 3.7 µM 2% | [12]; at 11.0 µM 14% | [12]; at 33.0 µM 59% | [13]; at 1.2 µM 7% | [13]; at 3.7 µM 6% | [13]; at 11.0 µM 15% | [13]; at 33.0 µM 51% | [14]; at 1.2 µM 10% | [14]; at 3.7 µM 12% | [14]; at 11.0 µM 25% | [15]; [17] -4% | [15]; [18] 12% | [15]; at 50.0 µM 59.9% | [16]; at 1.2 µM 15% | [16]; at 3.7 µM 22% | [16]; at 11.0 µM 33% | [16]; at 33.0 µM 58%
